Results filed as inconclusive are left out. Where a call stands in place of a potency, no number is given. A number with no mark means an inactive call. Calls of active or inactive are those of the source. The call rests on the fitted dose curve; in most records, active means well fitted curve in the direction sought with a large enough effect; inconclusive means small, poorly fitted or top-dose-only effect, or another doubt; inactive means no such curve, though single readings can be large; an effect the other way counts as inactive or inconclusive.
What was measured:
[1] = qHTS of pediatric cancer cell lines to identify multiple opportunities for drug repurposing: Primary screen for Rh18 cells (AID 1347102); further: nearly all actives have a fitted effect of over 65% in size; further: potency means the concentration at half of the fitted maximal effect
Summary of the method: (§1)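 Cells (500-1,000/well) rested 5 h, then received compounds for 48 h; metabolically active cells were measured by CellTiter-Glo luminescence. Final concentrations spanned up to 46 µM (MIPE, 11-point) or 0.59 nM-46 µM (NPC, 8-point) in primary screens, 11-point in follow-ups.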

[2] = qHTS of pediatric cancer cell lines to identify multiple opportunities for drug repurposing: Primary screen for OHS-50 cells (AID 1347103); further: nearly all actives have a fitted effect of over 40% in size; further: potency means the concentration at half of the fitted maximal effect
Summary of the method: as §1

[3] = qHTS of pediatric cancer cell lines to identify multiple opportunities for drug repurposing: Primary screen for RD cells (AID 1347104); further: nearly all actives have a fitted effect of over 55% in size; further: potency means the concentration at half of the fitted maximal effect
Summary of the method: (§2)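 Plated cells (500-1,000 per well, growth media) were allowed to settle for 5 hours, treated with compound dilutions for 48 hours, then lysed with CellTiter-Glo for 15 min at room temperature before luminescence reading.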

[4] = qHTS of pediatric cancer cell lines to identify multiple opportunities for drug repurposing: Primary screen for MG 63 (6-TG R) cells (AID 1347105); further: nearly all actives have a fitted effect of over 50% in size; further: potency means the concentration at half of the fitted maximal effect
Summary of the method: as §2

[5] = qHTS of pediatric cancer cell lines to identify multiple opportunities for drug repurposing: Primary screen for Rh30 cells (AID 1347107); further: nearly all actives have a fitted effect of over 75% in size; further: potency means the concentration at half of the fitted maximal effect
Summary of the method: as §1

[6] = qHTS of pediatric cancer cell lines to identify multiple opportunities for drug repurposing: Primary screen for Rh41 cells (AID 1347108); further: nearly all actives have a fitted effect of over 70% in size; further: potency means the concentration at half of the fitted maximal effect;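 on activity change, negative = cytotoxic: luminescence drop marks cytotoxic hits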
Summary of the method: as §2

[7] = qHTS of pediatric cancer cell lines to identify multiple opportunities for drug repurposing: Primary screen for control Hh wild type fibroblast cells (AID 1347106);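 further: a drop in luminescence marks cytotoxicity and a rise apparent proliferation; nearly all actives have a fitted effect of over 55% in size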
Summary of the method: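 Viability after 48 h compound treatment at 37C, 500-1,000 cells/well, read as ATP luminescence with CellTiter-Glo. Primary screens used 11-point (MIPE, 0.78 nM-46 µM) or 8-point (NPC, 0.59 nM-46 µM) final concentrations; follow-up screens used 11-point dilutions.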

[8] = qHTS of pediatric cancer cell lines to identify multiple opportunities for drug repurposing: Confirmatory screen for NB1643 cells (AID 1347109); further: nearly all actives have a fitted effect of over 45% in size; further: potency means the concentration at half of the fitted maximal effect
Summary of the method: as §1

[9] = qHTS of pediatric cancer cell lines to identify multiple opportunities for drug repurposing: Confirmatory screen for A673 cells (AID 1347110);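 further: cells exposed to compound for 48 h before the viability read; nearly all actives have a fitted effect of over 65% in size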; further: potency means the concentration at half of the fitted maximal effect
Summary of the method: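 A673 cells at 500-1,000 cells/well were dosed 5 h after plating, in dilution series up to 46 uM final; primary runs used 8 or 11 points and confirmatory runs used 11 points. Viability was read by CellTiter-Glo luminescence after 48 h, against DMSO and 2.3 uM bortezomib controls.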

[10] = qHTS of pediatric cancer cell lines to identify multiple opportunities for drug repurposing: Confirmatory screen for SK-N-MC cells (AID 1347111);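 further: potency means the concentration at half of the fitted maximal effect; cells exposed to compound for 48 h before the readout; nearly all actives have a fitted effect of over 70% in size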
Summary of the method: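 Seed 500-1,000 cells/well; rest 5 h at 37 degrees C. Pin-transfer compounds, 11-point titration. Incubate 48 h. Add CellTiter-Glo, 15 min RT, read luminescence.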

[11] = qHTS of pediatric cancer cell lines to identify multiple opportunities for drug repurposing: Confirmatory screen for LAN-5 cells (AID 1347113); further: nearly all actives have a fitted effect of over 65% in size; further: potency means the concentration at half of the fitted maximal effect
Summary of the method: as §1

[12] = qHTS of pediatric cancer cell lines to identify multiple opportunities for drug repurposing: Confirmatory screen for DAOY cells (AID 1347114); further: nearly all actives have a fitted effect of over 65% in size; further: potency means the concentration at half of the fitted maximal effect
Summary of the method: (§3)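 Viability measured as metabolically active cells via CellTiter-Glo luminescence following 48 hours of compound exposure, 11-point dilutions in confirmatory testing. 500-1,000 cells/well plated 5 hours before dosing; controls were DMSO and 2.3 µM bortezomib.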

[13] = qHTS of pediatric cancer cell lines to identify multiple opportunities for drug repurposing: Confirmatory screen for NB-EBc1 cells (AID 1347115);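 further: potency means the concentration at half of the fitted maximal effect; cells exposed to compound for 48 h before the viability read; nearly all actives have a fitted effect of over 45% in size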
Summary of the method: as §1

[14] = qHTS of pediatric cancer cell lines to identify multiple opportunities for drug repurposing: Confirmatory screen for SJ-GBM2 cells (AID 1347116); further: nearly all actives have a fitted effect of over 60% in size; further: potency means the concentration at half of the fitted maximal effect
Summary of the method: as §3

[15] = qHTS of pediatric cancer cell lines to identify multiple opportunities for drug repurposing: Confirmatory screen for BT-37 cells (AID 1347117); conditions: BT-37 pediatric cancer cells, viability; activity change, negative = cytotoxic: at 45.9 µM (top of the series); further: nearly all actives have a fitted effect of over 55% in size; further: potency means the concentration at half of the fitted maximal effect
Summary of the method: as §1

[16] = qHTS of pediatric cancer cell lines to identify multiple opportunities for drug repurposing: Confirmatory screen for TC32 cells (AID 1347118)
Summary of the method: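 Luminescent ATP read-out (CellTiter-Glo) of metabolically active TC32 cells after 48 h exposure. Concentration-response curves came from 11-point (MIPE, 0.78 nM–46 µM) or 8-point (NPC, 0.59 nM–46 µM) primary titrations; follow-up used 11 points.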

[17] = qHTS of pediatric cancer cell lines to identify multiple opportunities for drug repurposing: Confirmatory screen for MG 63 (6-TG R) cells (AID 1347119); further: nearly all actives have a fitted effect of over 55% in size; further: potency means the concentration at half of the fitted maximal effect
Summary of the method: as §1

[18] = qHTS of pediatric cancer cell lines to identify multiple opportunities for drug repurposing: Confirmatory screen for control Hh wild type fibroblast cells (AID 1347121); further: nearly all actives have a fitted effect of over 70% in size
Summary of the method: as §1

[19] = qHTS of pediatric cancer cell lines to identify multiple opportunities for drug repurposing: Confirmatory screen for BT-12 cells (AID 1347112); further: nearly all actives have a fitted effect of over 55% in size
Summary of the method: as §1

In the case of `C[C@]12CCC(=O)C=C1[C@@H]1CC1[C@H]1[C@H]3[C@@H]4C[C@H]4[C@@]4(CCC(=O)O4)[C@@]3(C)CC[C@H]12` (stereo not given in full), the Potency [1] was “inactive”, the Potency [2] was 19.3 µM (active) and the Potency [3] was “inactive”. For the same molecule, the Potency [4] was “inactive”, the Potency [5] was “inactive” and the Potency [6] was “inactive”.
For `Cc1ccccc1C(=O)Nc1ccc(C(=O)N2CCCC(O)c3cc(Cl)ccc32)c(C)c1` (stereo not given), the Potency [1] was “inactive”, the Potency [2] was “inactive” and the Potency [3] was “inactive”. The Potency [7] was “inactive”, the Potency [5] was “inactive” and the Potency [6] was “inactive”.
With `CN1CCc2c(c3ccccc3n2Cc2ccc(C(=O)NO)cc2)C1` the Potency [1] was 18.7 µM (active), the Potency [2] was 13.7 µM (active) and the Potency [3] was 16.6 µM (active). For the same molecule, the Potency [7] was “inactive”, the Potency [5] was 20.9 µM (active) and the Potency [6] was 13.2 µM (active).
With `COC1=C2C[C@@H](C)C[C@H](OC)[C@@H](O)[C@@H](C)C=C(C)[C@H](OC(N)=O)[C@@H](OC)C=CC=C(C)C(=O)NC(=CC1=O)C2=O` the Potency [1] was 5.9 µM (active), the Potency [2] was 6.85 µM (active) and the Potency [3] was 5.26 µM (active). The Potency [4] was 14.8 µM (active), the Potency [6] was 7.43 µM (active) and the Potency [8] was 1.31 µM (active). The Potency [9] was 2.61 µM (active), the Potency [10] was 1.04 µM (active) and the Potency [11] was 1.47 µM (active). For the same molecule, the Potency [12] was 5.85 µM (active), the Potency [13] was 9.27 µM (active) and the Potency [14] was 1.31 µM (active). For the same molecule, the Potency [15] was 1.04 µM (active) and the Potency [16] was 0.928 µM (active).
In the case of `Cc1cc(O)c2c(c1)C(=O)c1cccc(O)c1C2=O`, the Potency [1] was “inactive”, the Potency [3] was “inactive” and the Potency [4] was “inactive”. The Potency [7] was “inactive” and the Potency [6] was “inactive”.
In the case of `C[C@@]12C[C@@]3(O)O[C@@H](O1)[C@]1(COC(=O)c4ccccc4)[C@@H]3C[C@@]12O[C@@H]1O[C@H](CO)[C@@H](O)[C@H](O)[C@@H]1O`, the Potency [1] was “inactive”, the Potency [2] was “inactive” and the Potency [3] was “inactive”. The Potency [4] was “inactive”, the Potency [5] was “inactive” and the Potency [6] was “inactive”.
In the case of `O=C(NC1CC1)c1cccc(-c2ccc3c(NC(=O)C4CC4)n[nH]c3c2)c1`, the Potency [1] was 2.96 µM (active), the Potency [2] was 3.85 µM (active) and the Potency [3] was 0.935 µM (active). For the same molecule, the Potency [4] was 1.48 µM (active), the Potency [5] was “inactive” and the Potency [6] was 2.96 µM (active). The Potency [9] was 4.14 µM (active), the Potency [10] was 8.27 µM (active) and the Potency [11] was “inactive”. The Potency [12] was 9.27 µM (active), the Potency [16] was 5.85 µM (active) and the Potency [17] was 11.7 µM (active). The Potency [18] was “inactive”.
In the case of `CCCCC(=O)O[C@]1(C(=O)CO)[C@@H](C)C[C@H]2[C@@H]3CCC4=CC(=O)C=C[C@]4(C)[C@@]3(F)[C@@H](O)C[C@@]21C`, the Potency [1] was “inactive”, the Potency [3] was “inactive” and the Potency [4] was “inactive”. The Potency [7] was “inactive”, the Potency [5] was “inactive” and the Potency [6] was “inactive”. For the same molecule, the Potency [8] was “inactive”, the Potency [9] was “inactive” and the Potency [10] was 18.5 µM (active). The Potency [19] was “inactive”, the Potency [11] was “inactive” and the Potency [12] was “inactive”. The Potency [14] was “inactive”, the Potency [15] was “inactive” and the Potency [17] was “inactive”. For the same molecule, the Potency [18] was “inactive”.
For `CC(C)c1cc(C(C)C)c(CC(=O)NS(=O)(=O)Oc2c(C(C)C)cccc2C(C)C)c(C(C)C)c1`, the Potency [1] was “inactive”, the Potency [2] was 27.3 µM (active) and the Potency [7] was “inactive”.
In the case of `CNC(=O)c1cccc(-c2ccc3c(N4CCOC[C@H]4C)nc(N4CCOC[C@H]4C)nc3n2)c1`, the Potency [1] was 0.332 µM (active), the Potency [2] was 0.0685 µM (active) and the Potency [3] was 0.148 µM (active). For the same molecule, the Potency [4] was 0.0296 µM (active), the Potency [6] was 0.118 µM (active) and the Potency [9] was 1.47 µM (active). The Potency [10] was 1.04 µM (active), the Potency [11] was 2.33 µM (active) and the Potency [14] was 2.61 µM (active). For the same molecule, the Potency [16] was 0.737 µM (active) and the Potency [17] was 0.522 µM (active).
With `Nc1ccc(C(=O)Nc2cccc(-c3nc(N4CCOCC4)c4oc5ncccc5c4n3)c2)cn1` the Potency [1] was 14.8 µM (active), the Potency [2] was 6.11 µM (active) and the Potency [3] was 10.5 µM (active). The Potency [7] was “inactive”.
For `NC(=O)Nc1sc(-c2ccc(F)cc2)cc1C(N)=O`, the Potency [1] was 5.26 µM (active), the Potency [3] was 1.66 µM (active) and the Potency [4] was 0.59 µM (active). For the same molecule, the Potency [7] was “inactive”, the Potency [5] was 6.62 µM (active) and the Potency [6] was 1.05 µM (active). For the same molecule, the Potency [9] was 6.57 µM (active), the Potency [10] was 8.27 µM (active) and the Potency [19] was “inactive”. The Potency [12] was “inactive”, the Potency [14] was “inactive” and the Potency [16] was 5.22 µM (active). For the same molecule, the Potency [17] was 11.7 µM (active) and the Potency [18] was “inactive”.
With `C[C@H](NC(=O)Cc1cc(F)cc(F)c1)C(=O)N[C@H](C(=O)OC(C)(C)C)c1ccccc1` the Potency [1] was “inactive”, the Potency [3] was “inactive” and the Potency [7] was “inactive”. The Potency [5] was “inactive”.
For `C[C@@H](Cc1cc2c(c(C(N)=O)c1)N(CCCO)CC2)NCCOc1ccccc1OCC(F)(F)F`, the Potency [1] was “inactive”, the Potency [3] was “inactive” and the Potency [4] was “inactive”. For the same molecule, the Potency [7] was “inactive”, the Potency [5] was “inactive” and the Potency [6] was “inactive”.
For `CCCNS(=O)(=O)Nc1ncnc(OCCOc2ncc(Br)cn2)c1-c1ccc(Br)cc1`, the Potency [1] was “inactive”, the Potency [2] was “inactive” and the Potency [3] was “inactive”. For the same molecule, the Potency [4] was “inactive” and the Potency [5] was “inactive”.
In the case of `c1cncc(CN2CCC(n3ncc4c(N5CCOCC5)nc(-c5ccc6[nH]ccc6c5)nc43)CC2)c1`, the Potency [1] was 5.9 µM (active), the Potency [2] was 2.17 µM (active) and the Potency [3] was 6.62 µM (active). For the same molecule, the Potency [4] was 14.8 µM (active), the Potency [5] was 14.8 µM (active) and the Potency [6] was 3.32 µM (active).

From PubChem BioAssay (NCATS)
